From PubChem BioAssay (EPA / NIEHS)
Activity calls are given as the source filed them. How the source made its calls: active means hit-call score of the fitted dose curve at least 0.9, where 1 is the maximum; inactive means score below 0.9.

Assays:
Conditions in all cases: mRNA level, 48 h; actives raise or lower the signal
[1] = read-out: ABC Transporter (ABCB1), ABCB1 (gene 5243); experiment: LTEA_HepaRG_ABCB1: Life Technologies and Expression Analysis (LTEA) Assay for ABC Transporter (ABCB1) using HepaRG (AID 2283460)
Method in brief: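 HepaRG, 48 h exposure, 8-pt half-log series from 100 uM, 0.5% DMSO vehicle, duplicates. Readout: ABCB1 transcript by Fluidigm TaqMan qRT-PCR, housekeeping-normalized; bidirectional curve fit vs DMSO baseline.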

[2] = read-out: growth arrest and DNA damage 45 (GADD45B), GADD45B (gene 4616); experiment: LTEA_HepaRG_GADD45B: Life Technologies and Expression Analysis (LTEA) Assay for growth arrest and DNA damage 45 (GADD45B) using HepaRG (AID 2283461)
Method in brief: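 Differentiated human HepaRG cells in serum-free induction medium exposed 48 h in duplicate to eight concentrations, top 100 uM, half-log steps, 0.5% DMSO. GADD45B mRNA by TaqMan qRT-PCR, normalized to ACTB, GAPDH, POLR2A; bidirectional fit versus DMSO.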

[3] = read-out: ABC Transporter (ABCC3), ABCC3 (gene 8714); experiment: LTEA_HepaRG_ABCC3: Life Technologies and Expression Analysis (LTEA) Assay for ABC Transporter (ABCC3) using HepaRG (AID 2283462)
Method in brief: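 Differentiated human HepaRG cells exposed 48 h in serum-free induction medium, 0.5% DMSO vehicle, 8-point half-log series to 100 uM in duplicate. ABCC3 mRNA by qRT-PCR, normalised to ACTB, GAPDH, POLR2A; bidirectional fit vs DMSO.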

[4] = read-out: ABC Transporter (ABCB11), ABCB11 (gene 8647); experiment: LTEA_HepaRG_ABCB11: Life Technologies and Expression Analysis (LTEA) Assay for ABC Transporter (ABCB11) using HepaRG (AID 2283463)
Method in brief: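 HepaRG, 48 h exposure, 8-pt half-log CRC top 100 uM, 0.5% DMSO vehicle, duplicates. Readout: TaqMan qRT-PCR of ABCB11 mRNA, housekeeping-normalized (ACTB/GAPDH/POLR2A). Bidirectional fit vs DMSO baseline.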

[5] = read-out: ABC Transporter (ABCC2), ABCC2 (gene 1244); experiment: LTEA_HepaRG_ABCC2: Life Technologies and Expression Analysis (LTEA) Assay for ABC Transporter (ABCC2) using HepaRG (AID 2283464)
Method in brief: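 Differentiated HepaRG cells in serum-free induction medium exposed 48 h to eight half-log concentrations up to 100 uM, 0.5% DMSO, in duplicate. ABCC2 mRNA measured by qRT-PCR (TaqMan, Fluidigm), normalized to ACTB, GAPDH and POLR2A. Fitted in both directions against DMSO.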

[6] = read-out: Broad substrate specificity ATP-binding cassette transporter ABCG2 (Homo sapiens) (UniProt Q9UNQ0); experiment: LTEA_HepaRG_ABCG2: Life Technologies and Expression Analysis (LTEA) Assay for ABC Transporter (ABCG2) using HepaRG (AID 2283465)
Method in brief: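 HepaRG, 48 h exposure, 8-pt half-log series from 100 uM, 0.5% DMSO vehicle, duplicates. Readout: ABCG2 transcript by qRT-PCR (Fluidigm array), housekeeping-normalized; bidirectional curve fit relative to DMSO baseline.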

[7] = read-out: ATP-citrate lyase (ACLY), ACLY (gene 47); experiment: LTEA_HepaRG_ACLY: Life Technologies and Expression Analysis (LTEA) Assay for ATP-citrate lyase (ACLY) using HepaRG (AID 2283466)
Method in brief: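 qRT-PCR readout of ACLY transcript after 48 h chemical treatment of HepaRG cells; expression normalized to three housekeeping genes. Eight-point half-log series, highest 100 uM, 0.5% DMSO vehicle. Gain or loss fitted against DMSO baseline.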

[8] = read-out: Peroxisomal acyl-coenzyme A oxidase 1 (ACOX1) gene, ACOX1 (gene 51); experiment: LTEA_HepaRG_ACOX1: Life Technologies and Expression Analysis (LTEA) Assay for Peroxisomal acyl-coenzyme A oxidase 1 (ACOX1) gene using HepaRG (AID 2283467)
Method in brief: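 HepaRG, 48 h chemical exposure, 8-pt half-log series from 100 uM top, 0.5% DMSO vehicle, duplicates. Readout: ACOX1 mRNA by Fluidigm qRT-PCR, housekeeping-normalized; bidirectional fit vs DMSO baseline.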

[9] = read-out: Alkaline Phosphatase, Placental (ALPP) gene, ALPP (gene 250); experiment: LTEA_HepaRG_ALPP: Life Technologies and Expression Analysis (LTEA) Assay for Alkaline Phosphatase, Placental (ALPP) gene using HepaRG (AID 2283468)
Method in brief: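 HepaRG cells plated 48 h, then exposed in duplicate for 48 h in serum-free induction medium to 8-point half-log series from 100 uM in 0.5% DMSO. ALPP mRNA by TaqMan qRT-PCR, normalized to ACTB/GAPDH/POLR2A; bidirectional fit versus DMSO.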

[10] = read-out: Bcl-2 (BAD) gene, BAD (gene 572); experiment: LTEA_HepaRG_BAD: Life Technologies and Expression Analysis (LTEA) Assay for Bcl-2 (BAD) gene using HepaRG (AID 2283469)
Procedure: LTEA_HepaRG is a cell based, multiplexed-readout assay that uses HepaRG, a human liver cell line, with measurements taken at 48 hours after chemical dosing on a 96-well plate.LTEA_HepaRG_BAD is one of 102 assay component(s) measured in the LTEA HepaRG cell culture assay. It is a marker of Cell proliferation, survival, death.Data from the assay component LTEA_HepaRG_BAD was analyzed into 1 endpoint. This assay endpoint, LTEA_HepaRG_BAD, was analyzed with bidirectional fitting relative to DMSO as the negative control and baseline of activity. Using a type of inducible reporter, measures of mRNA induction for gain or loss-of-signal activity can be used to understand regulation of transcription factor activity. To generalize the intended target to other relatable targets, this assay endpoint is annotated to the cell cycle intended target family, where the subfamily is Cell proliferation, survival, death.
A total of 1060 chemcials from the ToxCast library were tested in eight-point concentration-response experiments. Cell culture and cytotoxicity assays were conducted at Thermo Fisher Scientific's Custom Services facility (Madison, WI). […] Fluidigm's 96.96 Dynamic ArrayTM (Fluidigm, Amsterdam, the Netherlands) technology was used for gene expression analyses by quantitative reverse transcription polymerase chain reaction (qRT-PCR, performed by Quintiles/Expression Analysis, Durham, NC)89. […]

Measured: outcome

Broad substrate specificity ATP-binding cassette transporter ABCG2 (Homo sapiens), sequence (Q9UNQ0 whole entry, looked up): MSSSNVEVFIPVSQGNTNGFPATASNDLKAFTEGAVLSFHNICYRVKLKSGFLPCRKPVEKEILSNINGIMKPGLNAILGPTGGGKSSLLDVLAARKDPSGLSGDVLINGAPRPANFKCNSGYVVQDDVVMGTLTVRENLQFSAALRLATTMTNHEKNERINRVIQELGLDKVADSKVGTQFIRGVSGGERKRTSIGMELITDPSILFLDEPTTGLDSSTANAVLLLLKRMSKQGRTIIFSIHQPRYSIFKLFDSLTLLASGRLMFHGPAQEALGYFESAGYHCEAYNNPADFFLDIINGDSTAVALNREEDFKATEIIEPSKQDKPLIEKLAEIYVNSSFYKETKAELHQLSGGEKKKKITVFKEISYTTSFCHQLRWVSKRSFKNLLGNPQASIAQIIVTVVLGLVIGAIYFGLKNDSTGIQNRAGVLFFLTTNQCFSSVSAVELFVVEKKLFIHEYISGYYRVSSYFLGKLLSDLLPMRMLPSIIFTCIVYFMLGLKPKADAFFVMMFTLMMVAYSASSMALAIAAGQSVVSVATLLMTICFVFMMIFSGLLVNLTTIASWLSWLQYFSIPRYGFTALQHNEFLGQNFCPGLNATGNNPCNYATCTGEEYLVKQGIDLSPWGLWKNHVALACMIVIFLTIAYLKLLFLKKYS

O=C(O)c1ccc([N+](=O)[O-])cc1
inactive: all assays above
